Source: the supplement of paper PMC8291772
± gives the standard error. In all, about 1,300 sequences were measured (“fluorescence a.u.”: median about 420, highest 2% from about 1,100 on). Only a selection was taken, and the highest values are over-represented in it overall.

Target: terminal deoxynucleotidyl transferase (calf thymus) (UniProt P06526)
Test: TdT poly-dT extension signal (Cy3 hybridisation fluorescence, uncapped minus capped) (fluorescence a.u.); higher = more efficient initiation of TdT extension
Conditions: initiator chemistry: 2'-O-methyl-RNA, free 3'-OH (5'-tethered via HEG linker)
Protocol: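 All mono- to pentamer 2'-O-methyl-RNA initiators were made by photolithographic in situ synthesis (3'-NPPOC amidites, reverse direction, free 3'-OH) on glass on a hexaethylene glycol linker. Each was made in uncapped and DMTr-dT-capped versions, about 11 replicates each. Arrays were extended with calf thymus TdT (0.2 U/uL), 100 uM dTTP and 0.25 mM CoCl2 for 120 min at 37 C, hybridised with an rA18-Cy3 probe and scanned at 532 nm. The value is the mean uncapped minus the mean capped signal. IDs are written 3'->5' and are reversed to 5'->3'; all nucleotides are 2'-OMe.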

terminal deoxynucleotidyl transferase (calf thymus), sequence (P06526 whole entry): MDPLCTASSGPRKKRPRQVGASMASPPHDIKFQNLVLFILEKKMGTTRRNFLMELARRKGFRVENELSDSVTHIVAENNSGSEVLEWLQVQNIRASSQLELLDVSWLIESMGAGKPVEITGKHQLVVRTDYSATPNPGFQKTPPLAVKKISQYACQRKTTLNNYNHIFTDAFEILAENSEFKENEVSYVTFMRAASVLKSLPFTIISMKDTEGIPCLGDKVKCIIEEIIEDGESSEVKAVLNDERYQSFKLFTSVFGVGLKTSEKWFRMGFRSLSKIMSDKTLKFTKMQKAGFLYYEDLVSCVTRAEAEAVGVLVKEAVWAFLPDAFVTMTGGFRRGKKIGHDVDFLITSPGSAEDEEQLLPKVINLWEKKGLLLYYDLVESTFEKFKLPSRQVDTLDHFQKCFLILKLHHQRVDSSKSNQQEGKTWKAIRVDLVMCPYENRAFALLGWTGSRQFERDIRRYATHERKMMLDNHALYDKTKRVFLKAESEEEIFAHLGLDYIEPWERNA

Sequence | TdT poly-dT extension signal
UUAGG | 271 ± 26
GAAAC | 1000 ± 140
AAUGC | 1140 ± 77
GGUC | 489 ± 33
UCGG | 302 ± 31
AGAA | 990 ± 120
CCAAA | 1170 ± 64
GCAAA | 1260 ± 170
CAUU | 293 ± 19
CCUU | 343 ± 26
AAUUU | 252 ± 27
CAGUA | 544 ± 58
GUCUG | 218 ± 15
CAAGC | 1300 ± 67
GCAG | 492 ± 30
AUAGG | 266 ± 22
GAGGG | 362 ± 32
UUGCU | 326 ± 35
GACUU | 318 ± 22
UCGCA | 463 ± 31
CAGGU | 493 ± 28
GGGCG | 330 ± 32
CGUG | 298 ± 26

Sequence | TdT poly-dT extension signal
ACAAG | 613 ± 60
GGAGC | 1340 ± 130
GCCG | 192 ± 16
CGAGC | 1020 ± 61
GCCGG | 264 ± 21
GAGGC | 1040 ± 84
UUGG | 177 ± 12
AAAU | 568 ± 46
AGUGG | 280 ± 18
ACUCG | 256 ± 14
CGUGA | 389 ± 45
CCGGC | 929 ± 50
AACUA | 675 ± 34
UGUGC | 1360 ± 95
CAGUC | 521 ± 42
GGUGC | 1450 ± 72
GUGAA | 729 ± 86
CGGAG | 465 ± 66
AGUGC | 1230 ± 130
GUCUA | 477 ± 45
CCCCC | 425 ± 34
GGGC | 1320 ± 130
CAAAA | 1140 ± 66

Sequence | TdT poly-dT extension signal
CUGUC | 440 ± 40
UUUAA | 472 ± 39
CCAA | 1060 ± 95
UAAA | 764 ± 51
GCAAC | 935 ± 81
GCAA | 841 ± 41
AUCAG | 458 ± 47
AACUC | 504 ± 22
UAGGG | 313 ± 21
CAGCA | 560 ± 60
UCGAU | 402 ± 31
ACCAG | 559 ± 61
AAAG | 538 ± 32
UGUG | 149 ± 15
UUCGA | 389 ± 32
GAACG | 310 ± 29
GAAA | 879 ± 110
GAAUU | 321 ± 24
UUCG | 159 ± 17
CUCUU | 266 ± 14
UACG | 231 ± 24
AAGG | 383 ± 41
CCUGG | 221 ± 18

Sequence | TdT poly-dT extension signal
CAACA | 373 ± 34
UUCGC | 1170 ± 79
CGUGC | 1220 ± 81
CAGC | 1170 ± 110
CAAGG | 388 ± 18
CCAG | 470 ± 39
ACAA | 1060 ± 140
AUUGG | 176 ± 11
AGAG | 491 ± 39
UCACG | 290 ± 31
UUUCU | 226 ± 34
GUAAU | 383 ± 30
UACGC | 1190 ± 92
CGUUU | 232 ± 14
AAGGC | 1170 ± 40
GGCUA | 621 ± 50
GCCAG | 491 ± 83
UGGA | 586 ± 52
CACGG | 422 ± 55
UUAUA | 375 ± 34
CUCCG | 194 ± 14
GGUG | 210 ± 18
AAUGG | 219 ± 18

Sequence | TdT poly-dT extension signal
AGGAU | 433 ± 28
UGCAA | 770 ± 77
GACCA | 345 ± 31
GGGCA | 291 ± 26
GGUGU | 484 ± 37
CUCAG | 488 ± 37
AAGAU | 506 ± 39
AACUU | 369 ± 22
CGCCG | 324 ± 46
UUUAC | 399 ± 22
GGAC | 724 ± 120
CCACC | 410 ± 37
UGCGG | 324 ± 29
CGAU | 429 ± 24
ACAAA | 1170 ± 100
GCGGA | 554 ± 28
CGGCU | 341 ± 24
AGGGC | 1120 ± 71
GCUUG | 230 ± 30
AAUUA | 354 ± 22
GGCAU | 577 ± 48
